Most compounds without a hit are left out; they make up all but 7.9% or so of the library.
HT1080 IDH1KD tx: kills HT-1080 cells with IDH1 knockdown. HT-1080 IDH1 knockdown viability, ATP luminescence, 48 h. Potency, µM (titrated, usually from 46.1 µM), usual class: cytotoxic. AID 686971. actives 2% (n = 360,000)
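CellTiter-Glo luminescence after 48 h compound exposure at 37 degrees C of IDH1-knockdown HT-1080 cells in 5% FBS RPMI. %Activity scaled between DMSO wells and cell-free media wells, with curves fitted and assigned curve classes.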
SW480 rerep: induces DNA re-replication in SW480 colon adenocarcinoma cells. SW480 DNA re-replication, Hoechst DNA content imaging, 48 h. Potency, µM (titrated, usually from 46.1 µM), hits mostly activators. actives 1.8% (n = 340,000); also: nearly all actives have a fitted effect of over 55% in size
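Quantitative HTS format with DMSO vehicle controls; 48 hr drug incubation at 37 C, then 40 min Hoechst staining and scanning imager measurement at 405 nm excitation.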
KB-V1 cytotox: kills drug-selected multidrug resistant KB-V1 cells | KB-V1 MDR cells viability, CellTiter-Glo, 72 h | Potency, µM (doses to about 46.1 µM), actives largely listed as cytotoxic | actives 3.4% (n = 400,000) | AID 1347076; also: nearly all actives have a fitted effect of over 60% in size
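In this primary screen, KB-V1 cells overexpressing P-gp are incubated with library compounds (lowest to highest concentration) for 72 h at 37 degrees C before a luminescent ATP viability read.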
KB-3-1 tox: kills parental KB-3-1 adenocarcinoma cells; KB-3-1 viability, CellTiter-Glo ATP luminescence, 72 h; Potency, µM (top dose mostly 46.1 µM), usual class: cytotoxic; actives 1.4% (n = 400,000); also: nearly all actives have a fitted effect of over 60% in size
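Cells are dispensed, compounds pinned in, plates held at 37 °C for 72 h, then CellTiter-Glo is added and luminescence read after 10 minutes. Cell line: parental KB-3-1 in phenol-red-free DMEM, 10% FBS.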
HT1080-NT tox: kills 2HG-producing HT-1080-NT fibrosarcoma cells | actives 1.6% (n = 360,000) | HT-1080-NT fibrosarcoma viability, CellTiter-Glo ATP luminescence, 48 h | Potency, µM (series often up to 46.1 µM), usual class: cytotoxic;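 also: NT is the 2HG producing partner of a matched IDH1 knockdown line; nearly all actives have a fitted effect of over 55% in size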
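Compounds were tested in concentration-response format on HT-1080-NT cells for 48 hours at 37 degrees C. Cell viability came from CellTiter-Glo luminescence; curves were classified by r2, response magnitude and activity.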
MCF10A rereplic: inducers of DNA re-replication in MCF 10A breast cells. MCF 10A DNA re-replication, Hoechst nuclear intensity, 48 h. actives 2.9% (n = 350,000). Potency, µM (highest dose often 46.1 µM), most hits filed as activators; also: nearly all actives have a fitted effect of over 50% in size
A number is an active result; i = inactive; ? = inconclusive; nt = no result shown; ! = a repeat was not active. Calls follow the shape of the dose curve; as a rule, active = well fitted curve in the direction sought with a large enough effect; inconclusive = small, poorly fitted or top-dose-only effect, or another doubt; inactive = no such curve, though single readings can be large; an effect the other way counts as inactive or inconclusive.

SMILES	HT1080 IDH1KD tx	SW480 rerep	KB-V1 cytotox	KB-3-1 tox	HT1080-NT tox	MCF10A rereplic
O=C(NCCc1nc2ccccc2n1Cc1ccc(Cl)cc1)c1ccccc1	nt	nt	?	i	nt	nt
Cc1ccc(NC(=O)CSCn2nnc3c(=O)[nH]c(Cc4ccc(F)cc4)nc32)c(C)c1	nt	nt	i	?	nt	nt
COCCn1c(C(C)C)nc2sc3ccccc3c(=O)c2c1=O	i	i	16.4µM	i	i	?
CC(/C=N/NC(=O)c1n[nH]c2c1CCC2)=C\c1ccccc1	0.37µM	0.73µM	0.21µM	0.33µM	0.18µM	0.26µM
CCOC(=O)N1CCN(c2ncc3c(n2)CC(c2ccccc2O)CC3=O)CC1 (stereo not given)	nt	nt	18µM	?	nt	nt
COC(=O)c1c(NC(=O)CCCOc2ccccc2C)sc2c1CCC2	nt	nt	i	i	nt	nt
N#Cc1cccc(Nc2c3c(nc4ccccc24)CCC3)c1	?	i	i	i	i	?
CC(=O)C12OC1CC1C3CCC4=CC(=O)CCC4(C)C3CCC12C (stereo not given)	i	i	i	i	i	i
CC1=CC(C)(C)N2C(=O)C3(NCCc4c3[nH]c3ccccc43)c3cc(C)cc1c32 (stereo not given)	15µM	?	?	?	?	i
COc1ccc(/C=C2\Oc3ccccc3C2=O)cc1	i	i	?	?	i	i
CC(C)OCCCNC(=O)c1cc2c(=O)n(C)c3ccccc3c2n1C	i	i	?	i	i	i
CCOC(=O)/C=C(C)\C=C\c1c[nH]c2ccccc12	?	i	i	i	?	i
Cn1c(=O)c2c(n3cnnc13)-c1ccccc1CC21CCCC1	i	i	23µM	i	i	i
CCOC(=O)Cc1nnc(NC(=O)CSc2nnc3c4ccccc4n(C)c3n2)s1	?	0.731µM	i	i	?	?
O=C(NCCN1CCN(c2cccc(Cl)c2)CC1)c1ccc(CSc2nc3ccncc3[nH]2)cc1	?	i	i	?	?	18µM
CCOC(=O)c1c[nH]c2cc(OCC(C)C)c(OCC(C)C)cc2c1=O	nt	i	nt	nt	nt	i
CCOC(=O)C1(Cc2cccc(OC)c2)CCN(Cc2cccc(OC)c2O)CC1	?	i	5.17µM	?	?	?
CC(=O)c1c(C)[nH]c(C(=O)C(C)Sc2nnc(NC3CC3)s2)c1C (stereo not given)	i	i	nt	nt	i	18.4µM
CCN(CC)C(=O)CN1C(=O)C2(OCC(C)(C)CO2)c2ccccc21	i	i	16.4µM	i	i	i
CCNC(=O)c1cc2c(c(-c3cccc(-c4ccccc4F)c3)n1)[C@@H](CCO)N(C(=O)CC)C2	i	nt	?	i	i	nt
COc1cc2c(cc1NC(=O)CN(C)Cc1ccc(OC)c(OC)c1)oc1ccccc12	?	18µM	?	?	?	9.2µM
COc1ccnc(Oc2ccc(F)cc2)c1C(=O)N/C=N/OCc1ccc(Cl)cc1Cl	i	2.31µM	?	i	i	?
COC(=O)CC1Oc2ccc(Cl)cc2-n2cc(-c3ccc(F)cc3)nc21 (stereo not given)	nt	nt	i	i	nt	nt
Cc1nc2scc(-c3cccs3)c2c(=O)[nH]1	i	i	i	i	i	i
COc1ccc(-c2nc(-c3ccccc3)nc(N3CCN(C)CC3)c2C#N)cc1	i	i	?	?	i	i
SMILES	HT1080 IDH1KD tx	SW480 rerep	KB-V1 cytotox	KB-3-1 tox	HT1080-NT tox	MCF10A rereplic
Cc1ccccc1NC(=O)CSC1=Nc2ccccc2C2=NC(Cc3ccccc3)C(=O)N12 (stereo not given)	nt	nt	i	i	nt	nt
CCOc1ccccc1NC(=O)c1c2c(nc3ccccc13)C(=O)N(C1CCCCC1)C2	nt	nt	i	i	nt	nt
CNC(=O)c1sc(N2N=C3/C(=C/c4ccccc4)CCCC3C2c2ccccc2)nc1C (stereo not given)	?	7.1µM	i	?	i	?
Nc1c(CC(=O)O)cccc1C(=O)c1ccc(Br)cc1	nt	i	nt	nt	nt	i
Cc1ccccc1CS(=O)(=O)c1nnc([C@H](Cc2ccccc2)NC(=O)OC(C)(C)C)o1	1.8µM	?	?	i	5µM	?
Fc1ccccc1NC(=S)NN(Cc1ccccc1)c1ccccc1	?	?	i	i	11µM	i
O=C1C(c2ccccc2)=NCCN1C(c1ccc(F)cc1)c1nc2ccccc2[nH]1 (stereo not given)	i	nt	i	i	i	nt
CC(=O)NS(=O)(=O)c1cccnc1Nc1cccc(Cl)c1C	i	0.52µM	i	i	i	i
Cc1ccc(N(NC(=O)C(O)(c2ccccc2)c2ccccc2)C(=O)CCl)cc1	5.8µM	18µM	?	?	5.2µM	23µM
Cc1cc(C(=O)N[C@H](c2ccccc2)[C@@]2(C)C[C@@H]2[C@@H](C)C(=O)Nc2ccc3ccccc3c2)n(C)n1	i	15µM	?	?	i	?
CC1=NN(c2ccc(Br)cc2)C(=O)/C1=C/c1ccc(-c2ccccc2C(=O)O)o1	i	i	i	i	i	23µM
C[C@H]1CCC/C=C/[C@@H]2C[C@H](O)C[C@H]2[C@H](O)[C@H](S(=O)c2ccc(O)cc2)CC(=O)O1 (stereo not given in full)	0.15µM	?	?	0.0092µM	?	i
Cn1c(=O)c2c(ncn2CC(=O)Nc2nc(-c3ccc(F)c(F)c3)cs2)n(C)c1=O	i	?	?	i	i	?
C[C@@H]1CN([C@@H](C)CO)C(=O)CCCn2nncc2CO[C@H]1CN(C)C(=O)c1ccccc1	i	nt	i	i	i	nt
Cc1cc(O)c(C(c2ccc(Cl)cc2)N2CCN(c3ccccc3)CC2)c(=O)n1Cc1ccco1 (stereo not given)	nt	nt	i	i	nt	nt
CN1CCC(N(C)C(=O)/C=C/c2cn(-c3ccccc3)nc2-c2cccs2)CC1	18.4µM	i	20.6µM	i	25.9µM	?
COc1ccccc1CNC(=O)c1c(O)nc2c(C)cccn2c1=O	nt	nt	?	i	nt	nt
CS(=O)(=O)c1cccc(C(=O)Nc2cccc(S(=O)(=O)N3CCCC3)c2)c1	i	i	i	i	i	i
COc1cc(OC)c(NC(=O)c2c(N3CCCC3=O)c3cc(C)ccc3n2C)cc1Cl	nt	nt	i	i	nt	nt
CCCSc1nc2c(c(=O)[nH]1)C(c1ccc(O)c(OCC)c1)CC(=O)N2 (stereo not given)	nt	nt	i	i	nt	nt
O=C(COC(=O)c1c2c(nc3ccccc13)/C(=C/c1cccc([N+](=O)[O-])c1)CCC2)NC1CCS(=O)(=O)C1 (stereo not given)	?	nt	23µM	?	i	?
O=C(CS(=O)(=O)c1nc(-c2ccc(Cl)cc2)cn1-c1ccccc1)Nc1cccc(Cl)c1	nt	nt	16µM	16µM	nt	nt
COc1ccc(-c2noc(C3CC(=O)N(c4ccc5c(c4)OCCO5)C3)n2)c(OC)c1 (stereo not given)	nt	nt	i	i	nt	nt
CC(=O)N1c2ccc(S(=O)(=O)N3CCC(C(=O)Nc4ccc(C)cn4)CC3)cc2CC1C (stereo not given)	i	i	i	16µM	i	i

Source: PubChem BioAssay (National Center for Advancing Translational Sciences (NCATS))
